The list is not random: actives were taken first. Their share in the collection is about 3.2%.
Rce1 inhib: yeast Ras-converting enzyme inhibition | Q03530 | yeast membranes, quenched prenylated peptide cleavage fluorescence | calls only | 0.27% of 290,000 active;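 active = fall in fluorescence gain of 50% or more versus controls, with final raw signal at or below 3038400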;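 also: plate controls were neutral control wells for no effect and wells lacking membranes for full effect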
CHT PAM: allosterically activates the human high affinity choline transporter; Q9GZV3; CHT-expressing cells, membrane potential dye, choline EC20; stronger effect = higher value; LV-AA mutant CHT in HEK293 cells; B-score at 10 µM; 0.49% of 310,000 active;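 active = initial fluorescence not abnormally high and integrated response B-score, plate-corrected, over 3 SD above library mean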
CHT block: inhibitors of human choline transporter CHT. Q9GZV3. CHT-expressing cells, membrane potential dye, choline response; stronger effect = lower value. B-score at 10 µM. 0.86% of 310,000 active. AID 488975;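 active = B-score over 3 SD under the library average, and starting fluorescence ratio not unusually high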;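 also: choline stimulus applied at its EC90 after an EC20 pre-addition; B-score computed on integrated fluorescence ratio after choline addition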
TMEM16A inh: mouse TMEM16A channel inhibition, primary screen. HEK293 TMEM16A/YFP iodide influx fluorescence, ionomycin. normalized B-score (activity score, 25-100; higher = stronger inhibition) at 10 µM. 1.2% of 310,000 active. AID 588511;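 active = ratio plate-corrected score three or more library SD toward inhibition, starting fluorescence score within five deviations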;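 also: score derived from kinetic fluorescence span divided by baseline fluorescence per well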
Target sequence (Q8BHY3 whole entry, looked up): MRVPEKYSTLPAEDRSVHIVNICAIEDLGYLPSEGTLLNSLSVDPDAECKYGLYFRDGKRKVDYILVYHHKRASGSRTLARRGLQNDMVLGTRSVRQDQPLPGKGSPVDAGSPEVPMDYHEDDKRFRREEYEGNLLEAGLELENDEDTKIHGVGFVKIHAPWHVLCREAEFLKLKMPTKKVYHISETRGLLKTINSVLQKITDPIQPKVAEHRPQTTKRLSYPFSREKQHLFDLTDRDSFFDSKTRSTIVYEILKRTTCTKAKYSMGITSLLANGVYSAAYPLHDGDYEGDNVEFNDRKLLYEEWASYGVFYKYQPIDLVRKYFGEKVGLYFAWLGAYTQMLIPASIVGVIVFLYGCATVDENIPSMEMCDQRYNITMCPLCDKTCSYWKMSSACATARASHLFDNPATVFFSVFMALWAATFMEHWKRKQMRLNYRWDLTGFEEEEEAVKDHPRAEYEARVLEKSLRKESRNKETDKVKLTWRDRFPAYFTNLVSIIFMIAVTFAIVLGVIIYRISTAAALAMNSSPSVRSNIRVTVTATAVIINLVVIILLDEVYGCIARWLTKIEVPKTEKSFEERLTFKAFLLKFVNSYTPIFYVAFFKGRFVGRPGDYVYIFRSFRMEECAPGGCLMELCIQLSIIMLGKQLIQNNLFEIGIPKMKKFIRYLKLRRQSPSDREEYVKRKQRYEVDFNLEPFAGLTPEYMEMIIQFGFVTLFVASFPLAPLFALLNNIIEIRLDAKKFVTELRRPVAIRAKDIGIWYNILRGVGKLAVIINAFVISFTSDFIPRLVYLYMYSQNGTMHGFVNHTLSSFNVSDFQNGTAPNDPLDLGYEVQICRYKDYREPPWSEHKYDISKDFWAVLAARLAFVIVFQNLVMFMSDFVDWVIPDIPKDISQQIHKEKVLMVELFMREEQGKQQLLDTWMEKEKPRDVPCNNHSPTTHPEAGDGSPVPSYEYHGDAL
Kir21 inh: Kir2.1 (mouse) channel inhibition; 0.85% of 310,000 active; P35561; HEK293-Kir2.1, FluxOR thallium flux fluorescence; stronger effect = lower value; B-score at 10 µM;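 active = fluorescence ratio B-score at or below minus 3 SD of library scores, with starting-brightness B-score within 2 SD, cut at about -4.2 in these data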;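 also: channel flux triggered by added potassium and thallium sulfate stimulus; B-score of peak minus minimum fluorescence over baseline after thallium stimulus; more negative B-score means stronger Kir2.1 block with less thallium influx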
ANO1 activ: activates or potentiates the mouse TMEM16A chloride channel; Q8BHY3; HEK293 TMEM16A/YFP-H148Q/I152L, iodide quench fluorescence; stronger effect = lower value; B-score at 10 µM; 0.3% of 340,000 active;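 active = fluorescence-ratio B-score plate-corrected deviation score at least 3 library SD below zero, with starting fluorescence score within 5 deviations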;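 also: channel opened by trigger with iodide after compound preincubation; score built on the fluorescence ratio of max minus min over baseline; more negative score means more quench and so TMEM16A activation or potentiation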
CHT activ conf: confirmation of human choline transporter (CHT) activators. activation, % at 10 µM. CHT-expressing cells, membrane potential dye fluorescence (FDSS); % of choline EC20–EC90 response window; HEK293 expressing CHT LV-AA mutant; choline added at its EC20. shares compounds with CHT PAM. 91% of 2,500 active;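 active = primary screen active, with duplicate mean activation above negative control mean plus 3 SD, cut at about 11% in these data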
HEK293 MP dye: counter-screen for CHT activators: effect in parental HEK293 cells; membrane potential dye fluorescence (FDSS); measured after EC20 choline addition; 62% of 2,500 active; ratio readout change at 10 µM, hits read low; AID 623908; shares compounds with CHT PAM;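 active = duplicate-averaged ratio beyond 3 SD from buffer wells, up or down, though filed actives are nearly all decreases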
* hit, by the source's call; i = inactive; . = no result given; + = active, no number.

SMILES | Rce1 inhib | CHT PAM | CHT block | TMEM16A inh | Kir21 inh | ANO1 activ | CHT activ conf | HEK293 MP dye
CN1CCc2c(C#N)c(N3CCCCC3)nc(N3CCOCC3)c2C1 | i | 7* | i | i | 1.6 | . | 43* | -53*
CCC(=O)O[C@]1(C(=O)SCF)[C@H](C)C[C@H]2[C@@H]3C[C@H](F)C4=CC(=O)C=C[C@]4(C)[C@@]3(F)[C@@H](O)C[C@@]21C | i | i | i | i | 2.2 | . | . | .
CS(=O)(=O)N1CCN(c2ccc([N+](=O)[O-])c(N3CCOCC3)c2)CC1 | i | i | i | i | -1.7 | i | . | .
Cn1c(=O)c2c(nc(Cl)n2CC(=O)NC2(C#N)CCCCC2)n(C)c1=O | i | i | i | i | -0.26 | i | . | .
CCC(=O)N1COC[C@@H]1Cc1ccccc1 | i | i | i | i | 0.05 | i | . | .
COC(=O)[C@@H](NC(=O)NC1CCCCC1C)C(C)C (some centres not stated) | i | i | i | i | 2 | i | . | .
CN1CCN(c2nc(C#N)cc(-c3ccccc3)n2)CC1 | i | i | i | i | 0.24 | i | 23* | -23*
COc1ccccc1N1CCN(C(c2ccccc2)c2nnnn2CCc2ccccc2)CC1 (configuration not stated) | i | i | i | i | -0.89 | i | 17* | i
COc1cccc2cc(C(=O)OC3CCN(C)CC3)c(=O)oc12 | i | 6.7* | i | i | -2 | i | 43* | -38*
O=C(NNC(=O)c1cccc(O)c1)Nc1ccc([N+](=O)[O-])cc1 | i | i | i | i | -0.2 | i | . | .
O=C(C[n+]1cccc2ccccc21)c1ccc([N+](=O)[O-])cc1 | i | i | i | i | -2.8 | i | . | .
CSc1ccc(CN(C)C(=O)C(c2ccccc2)c2ccccc2)cc1 | i | 7.1* | i | i | -0.18 | i | 34* | i
CC(C)(C)c1ccc(NC(=O)N2CCCN(c3c(Cl)cncc3Cl)CC2)cc1 | i | i | i | i | 1.7 | i | 12* | i
CCCCn1c(=N)n(CCOc2ccc(C)cc2)c2ccccc21 | i | 9.7* | i | i | -4.6* | i | 25* | i
Cc1cccc(C)c1NC(=S)Nc1ccc(F)cc1 | i | i | i | i | 1.2 | i | . | .
CCCN(CC(=O)Nc1cc(Cl)ccc1Cl)C(=O)/C=C/c1ccco1 | i | 6.8* | i | i | 1.9 | i | 31* | i
COc1ccc(Br)cc1CN(C)C(=O)c1ccccc1OCc1c(C)noc1C | i | i | i | i | -1.7 | i | 38* | i
COc1c(N2CCN[C@H](C)C2)c(F)cc2c(=O)c(C(=O)O)cn(C3CC3)c12 | i | 6.3* | i | i | -0.42 | . | 31* | -40*
CCOC(=O)c1sc2ncnc(N3CCN(C)CC3)c2c1C | i | i | i | i | -0.88 | i | 30* | -41*
Cn1c(N)c(C(=O)COc2ccc(C#N)cc2)c(=O)n(C)c1=O | i | i | i | i | 0.01 | -9.1* | 38* | -36*
CN(C)C(=O)[C@H]1C[C@H]1[C@@H](O)[C@H](CO)NC(=O)[C@H](COCc1ccccc1)NC(=O)OC(C)(C)C | i | i | i | i | -1.1 | i | . | .
Nc1ccc(N(CCO)CCO)cc1 | i | i | i | i | -0.98 | i | . | .
N#CC1=C(Nc2ccccc2)SC=C(c2ccccc2)N=C1N1CCOCC1 | i | . | . | . | -0.59 | i | . | .
COC(=O)c1cc(F)c(-n2cncn2)c(F)c1 | i | i | i | i | -0.04 | i | . | .
O=[N+]([O-])c1cccc(-c2cc3cccc[n+]3cc2-c2cccc([N+](=O)[O-])c2)c1 | i | 14* | i | i | 1.6 | i | 77* | -75*
SMILES | Rce1 inhib | CHT PAM | CHT block | TMEM16A inh | Kir21 inh | ANO1 activ | CHT activ conf | HEK293 MP dye
COc1ccc(S(=O)(=O)N2CCN(C(=S)Nc3ccc(S(N)(=O)=O)cc3)CC2)cc1 | i | i | i | i | -0.45 | i | . | .
Cc1cc(C)n(-c2nc3ccccc3nc2N2CCCCCC2)n1 | i | i | i | i | -2 | i | 17* | i
O=C(/C=C/c1ccc(O)c(O)c1)OC(Cc1ccc(O)c(O)c1)C(=O)O (configuration not stated) | i | i | i | i | 0.63 | i | . | .
CC(C)[C@H](N)C(=O)NC[C@H]1CC[C@H](C(=O)N[C@@H](Cc2ccccc2)C(=O)O)CC1 | i | i | i | i | 2.2 | i | . | .
COc1ccc(/C=C2\C(=O)ON=C2c2ccccc2)cc1 | i | i | i | i | 0.11 | i | . | .
COc1cc(/C(C)=N\NC(=O)CSc2nc3ccccc3n2C)ccc1O | i | i | i | i | -1.2 | i | . | .
Cc1ccnc(SCCn2c(N3CCN(c4ccccc4)CC3)nc3c2c(=O)[nH]c(=O)n3C)n1 | i | 8* | i | i | -0.73 | i | 48* | -41*
Cc1cccc(NS(=O)(=O)c2cc3c(cc2C)n(C)c(=O)c(=O)n3C)c1 | i | i | i | i | -0.02 | i | . | .
CCOc1ccc(CCNC(=O)c2nccnc2C(=O)O)cc1OCC | i | i | i | i | -0.63 | i | . | .
Cc1noc(C)c1C(=O)OCC(=O)Nc1ccc(S(N)(=O)=O)cc1 | . | . | . | . | . | i | . | .
O=C(CSc1nnc(NC(=O)c2cccc(F)c2)s1)NC1CCCC1 | i | i | i | i | -0.67 | i | . | .
CCn1c(/N=C/c2ccccc2NS(=O)(=O)c2ccc(C)cc2)nc2ccccc21 | . | i | i | i | . | i | . | .
COc1cccc(CN2CCC(N(CCc3ccccc3)Cc3ccccc3)CC2)c1OC | i | 10* | i | i | -0.8 | i | 34* | i
CC(NC(=O)C(C)N1c2cccc3cccc(c23)S1(=O)=O)c1ccccc1 (configuration not stated) | i | i | i | i | 0.47 | i | . | .
Clc1cnc(N/N=C/c2ccncc2)c(Cl)c1 | i | i | i | i | -1.6 | i | 37* | -44*
O=[N+]([O-])c1cccc(-c2nc(-c3ccncc3)no2)c1 | i | 7.1* | i | i | -0.92 | i | 44* | -43*
CCC1=[N+](C)c2cccc3cccc(c23)N1C | i | 9.6* | i | i | 0.49 | i | 71* | -86*
NS(=O)(=O)c1ccc(CCNS(=O)(=O)c2cccc3nsnc23)cc1 | i | i | i | i | 0.02 | i | . | .

Assay outcomes (PubChem BioAssay)
